PubChem BioAssay (NCATS)
Inconclusive results are not listed. A call without a number means that no potency is given here. Activity calls are given as the source filed them. Calls follow the shape of the dose curve; as a rule, active = well fitted cell-killing curve with a large enough effect; inconclusive = small, poorly fitted or top-dose-only effect; inactive = flat fitted curve, though single readings scatter.
Potency is read from the fitted curve at half-maximal effect.

Experiment: qHTS of pediatric cancer cell lines to identify multiple opportunities for drug repurposing: Primary screen for BT-12 cells (AID 1347101); also: nearly all actives have a fitted effect of over 25% in size
Conditions: BT-12 viability, CellTiter-Glo luminescence, 48 h; series mostly up to 57.3 µM
Excerpt: Drug repurposing or repositioning has been offered as a strategy for drug development in oncology programs. This approach has special potential for childhood cancers and other rare or orphan diseases, where the expected return on new drug development has been a disincentive to pharmaceuticals.
In this project we exploit the poly-pharmacology of drugs to discover new indications via phenotypic screening of a panel of 19 well-characterized cell lines derived from solid tumors seen in children and adolescents. The goal is to identify approved drugs with previously unrecognized anticancer properties that has the potential to reveal new mechanisms and biological processes involved in carcinogenesis or drug resistance. We employed a titration-based paradigm (quantitative high-throughput screening or qHTS), where all compounds were tested at multiple concentrations for their effect on cell viability. Concentration-response curves (CRCs) were derived directly from the primary screen, and both potency and efficacy values were used to identify compounds with robust bioactivity profiles. We screened the NIH Chemical Genomics Center (NCGC) Pharmaceutical Collection (NPC) and Mechanism Interrogation Plate (MIPE) small molecule collections of approved and investigational compounds against these cell lines; and measured metabolically active cells after 48 hours of compound treatment as a proxy for cell viability.
Assay Submitter: Nathalia J. Martinez, National Center for Advancing Translational Sciences, National Institutes of Health, Rockville, MD, USA; email: natalia.martinez@nih.gov
[1] Shen, M et al. Quantitative high-throughput phenotypic screening of pediatric cancer cell lines identifies multiple opportunities for drug repurposing. Oncotarget 2017 Dec 19;9(4):4758-4772. PMID 29435139.
The cells were obtained from University of North Carolina (UNC), Pediatric Preclinical Testing Program (PPT), and Coriell Institute (CI).
qHTS cell viability assay:
Cells were assayed in growth media at a density of 500-1,000 cells/well. Five microliters of cells were dispensed into 1,536-well, white, solid-bottom, TC-treated plates (Greiner Bio One) using a multidrop dispenser and incubated at 37 degrees C, 5% CO2, under a humidified atmosphere for 5 hours. Twenty-three nanoliters of compounds and controls (neutral control DMSO or positive control bortezomib at final concentration of 2.3 µM) were subsequently transferred by Kalypsys pintool. For primary screens, the MIPE collection was tested at 11-point dilutions (final concentrations range from 0.78 nM to 46 µM) and the NPC collection at 8-point dilutions (final concentrations range from 0.59 nM to 46 µM). Compounds tested in follow-up screens were assayed at 11-point dilutions. Cells were incubated for 48 hours, followed by addition of 3 µL of CellTiter-Glo (Promega). After a 15 min incubation at room temperature, samples were analyzed for luminescence intensity using a ViewLux High-throughput CCD imager equipped with clear filters.
With `Oc1ccccc1C=NCc1ccccc1` the Potency was “inactive”. In the case of `CCN(CC)CCOC(=O)C(Cc1cccc2ccccc12)CC1CCCO1` (stereo not given), the Potency is reported as “inactive”. With `N[C@H](C(=O)O)[C@@H](O)c1ccc(O)c(O)c1` the Potency was “inactive”. With `CCOC(=O)c1ccc(N)cc1` the Potency was “inactive”. In the case of `OC[C@H]1O[C@@H]2O[C@H]3[C@H](O)[C@@H](O)[C@@H](O[C@H]4[C@H](O)[C@@H](O)[C@@H](O[C@H]5[C@H](O)[C@@H](O)[C@@H](O[C@H]6[C@H](O)[C@@H](O)[C@@H](O[C@H]7[C@H](O)[C@@H](O)[C@@H](O[C@H]8[C@H](O)[C@@H](O)[C@@H](O[C@H]1[C@H](O)[C@H]2O)O[C@@H]8CO)O[C@@H]7CO)O[C@@H]6CO)O[C@@H]5CO)O[C@@H]4CO)O[C@@H]3CO`, the Potency is reported as “inactive”. For `C[N+]1(C)CCC(=C(c2ccccc2)c2ccccc2)CC1`, the Potency was “inactive”. In the case of `CC(=O)Nc1ncc([N+](=O)[O-])s1`, the Potency is reported as “inactive”. For `CC(=O)N[C@@H](CCC(=O)O)C(=O)O`, the Potency was “inactive”. With `NS(=O)(=O)c1ccc(Cl)c(S(N)(=O)=O)c1` the Potency was “inactive”. For `CCCCCCCCCCCCCC(=O)OC(C)C`, the Potency was “inactive”. In the case of `COc1ccc(-c2cc(C(F)F)nn2-c2ccc(S(N)(=O)=O)cc2)cc1F`, the Potency is reported as “inactive”. With `NS(=O)(=O)c1cc2c(cc1Cl)NC(CC1CCCC1)NS2(=O)=O` (stereo not given) the Potency was “inactive”. In the case of `CC(O)Cn1cnc2c1c(=O)n(C)c(=O)n2C` (stereo not given), the Potency is reported as “inactive”. For `FC(F)(F)C(F)(F)C(F)(F)C(F)(F)C(F)(F)C(F)(F)C(F)(F)C(F)(F)Br`, the Potency was “inactive”. In the case of `CC(=O)NC(=O)c1ccccc1O`, the Potency is reported as “inactive”. With `O=C1c2cccc3c2[C@H](CCC3)CN1[C@@H]1CN2CCC1CC2` the Potency was “inactive”. In the case of `CCCCCCCCCCCCOCCOCCOCCOCCOCCOCCOCCOCCOCCO`, the Potency is reported as 6.92 µM (active). With `NC(N)=NN=C(/C=C/c1ccc([N+](=O)[O-])o1)/C=C/c1ccc([N+](=O)[O-])o1` the Potency was 0.978 µM (active). With `OC(C#CCN1CCCC1)(c1ccccc1)c1ccccc1` the Potency was “inactive”. In the case of `CC(C(=O)O)c1cccc(Oc2ccccc2)c1` (stereo not given), the Potency is reported as “inactive”. With `CC(=O)O[C@]1(C(C)=O)CC[C@H]2[C@@H]3C=C(C)C4=CC(=O)CC[C@]4(C)[C@H]3CC[C@@]21C` the Potency was “inactive”. With `O=C(O)CCC(=O)Nc1ccc(S(=O)(=O)Nc2nccs2)cc1` the Potency was “inactive”. In the case of `CC(CNC1CCCCC1)OC(=O)c1ccccc1` (stereo not given), the Potency is reported as “inactive”. With `O=C1C(O)=C(O)C(=O)C(O)=C1O` the Potency was “inactive”. With `CCCCN=C(N)N=C(N)N` the Potency was “inactive”. With `COc1ccccc1N1CCN(CCCCNC(=O)c2ccc(-c3ccc(C(C)=O)cc3)cc2)CC1` the Potency was “inactive”. For `CNCCc1ccccn1`, the Potency was “inactive”. With `CCCCCCCCCCCCCC[N+](C)(C)Cc1ccccc1` the Potency was 6.92 µM (active). In the case of `CCCCCCCCCCCCCCCC(=O)O`, the Potency is reported as “inactive”. With `CCOc1ccccc1OCCN[C@H](C)Cc1ccc(OC)c(S(N)(=O)=O)c1` the Potency was “inactive”. For `Cc1cc(NS(=O)(=O)c2ccc(N)cc2)nc(C)n1`, the Potency was “inactive”. In the case of `C/C=C/c1ccc(O)c(OC)c1`, the Potency is reported as “inactive”. In the case of `CC(C)Cn1cnc2c1c(=O)n(C)c(=O)n2C`, the Potency is reported as “inactive”. For `C=C[C@@]1(C)CC(=O)[C@]2(O)[C@@]3(C)[C@@H](O)CCC(C)(C)[C@@H]3[C@H](O)[C@H](OC(C)=O)[C@@]2(C)O1`, the Potency was “inactive”. With `N/C(=N\N=C\c1ccc(Cl)cc1)N/N=C/c1ccc(Cl)cc1` the Potency was “inactive”. For `CCCCCCCCCCC[C@@H](C[C@@H]1OC(=O)[C@H]1CCCCCC)OC(=O)[C@H](CC(C)C)NC=O`, the Potency was “inactive”. With `O=C(CN1CCN(Cc2ccc3c(c2)OCO3)CC1)N1c2ccccc2Sc2ccccc21` the Potency was “inactive”. For `COc1cc(C(=O)N2CCCCCCC2)cc(OC)c1OC`, the Potency was “inactive”. With `Cc1ccc(S(=O)(=O)NC(=O)NC2CCCC2)cc1` the Potency was “inactive”. In the case of `NC(=O)C1(N2CCCCC2)CCN(CCCC(=O)c2ccc(F)cc2)CC1`, the Potency is reported as “inactive”.
